# Results taken from PubChem BioAssay AID1159580 (chemical genetic matrix, 2015).
# Hit rate of the full screen: of about 5,500 compounds, about 2,000 (36%) were called active. Another 18% or so got no clear call; they are omitted. Some of the results follow. Unmarked numbers belong to inactive results. Cut-off read from the data, not from the text of the source: active = normalized growth mostly below about 0.91 (no sharp cut-off); inconclusive = no clear call, values can overlap the other calls; inactive = mostly above about 0.92.
# Assay: chemical genetic growth profiling, strain panel (AID 1159580);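 note: tested at 20 µM; growth read once vehicle control cultures reached saturation at 30 °C; 1 = growth at the plate median or of vehicle wells; lower values mean less growth of the strain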
# Settings: S. cerevisiae deletion strains, growth OD
compound,measurement,setting,value
CC(C)(CCC(C)(C)N1C(=O)c2cccc3cccc(c23)C1=O)N1C(=O)c2cccc3cccc(c23)C1=O,normalized growth,"locus YAR019C, strain CDC15, stronger effect = lower value",0.0987 (active)
same,normalized growth,"locus YBL105C, strain PKC1, stronger effect = lower value",0.0855 (active)
same,normalized growth,"locus YBR135W, strain CKS1, stronger effect = lower value",0.0899 (active)
same,normalized growth,"locus YBR136W, strain MEC1, stronger effect = lower value",0.107 (active)
same,normalized growth,"locus YBR160W, strain CDC28, stronger effect = lower value",0.0904 (active)
same,normalized growth,"locus YDL017W, strain CDC7, stronger effect = lower value",0.0866 (active)
same,normalized growth,"locus YDL028C, strain MPS1, stronger effect = lower value",0.0947 (active)
same,normalized growth,"locus YDL101C, strain DUN1, stronger effect = lower value",0.628 (active)
same,normalized growth,"locus YDL108W, strain KIN28, stronger effect = lower value",0.13 (active)
same,normalized growth,"locus YDL132W, strain cdc53, stronger effect = lower value",0.971
same,normalized growth,"locus YDL214C, strain PRR2, stronger effect = lower value",0.0867 (active)
same,normalized growth,"locus YDR052C, strain DBF4, stronger effect = lower value",0.308 (active)
same,normalized growth,"locus YDR054C, strain cdc34, stronger effect = lower value",0.227 (active)
same,normalized growth,"locus YDR226W, strain ADK1, stronger effect = lower value",0.509 (active)
same,normalized growth,"locus YDR477W, strain SNF1, stronger effect = lower value",0.0979 (active)
same,normalized growth,"locus YER123W, strain YCK3, stronger effect = lower value",0.103 (active)
same,normalized growth,"locus YER133W, strain GLC7, stronger effect = lower value",0.0935 (active)
same,normalized growth,"locus YFL029C, strain CAK1, stronger effect = lower value",0.0982 (active)
same,normalized growth,"locus YFR003C, strain YPI1, stronger effect = lower value",0.0904 (active)
same,normalized growth,"locus YFR019W, strain FAB1, stronger effect = lower value",0.0894 (active)
same,normalized growth,"locus YGR040W, strain KSS1, stronger effect = lower value",0.1 (active)
same,normalized growth,"locus YGR052W, strain FMP48, stronger effect = lower value",0.133 (active)
same,normalized growth,"locus YGR092W, strain DBF2, stronger effect = lower value",0.098 (active)
same,normalized growth,"locus YHR030C, strain SLT2, stronger effect = lower value",0.0982 (active)
same,normalized growth,"locus YHR079C, strain IRE1, stronger effect = lower value",0.116 (active)
same,normalized growth,"locus YHR082C, strain KSP1, stronger effect = lower value",0.129 (active)
same,normalized growth,"locus YHR205W, strain SCH9, stronger effect = lower value",0.213 (active)
same,normalized growth,"locus YIL147C, strain SLN1, stronger effect = lower value",0.0853 (active)
same,normalized growth,"locus YJL095W, strain BCK1, stronger effect = lower value",0.128 (active)
same,normalized growth,"locus YJL128C, strain PBS2, stronger effect = lower value",0.472 (active)
same,normalized growth,"locus YJL157C, strain FAR1, stronger effect = lower value",0.0837 (active)
same,normalized growth,"locus YJR016C, strain ILV3, stronger effect = lower value",0.976
same,normalized growth,"locus YJR066W, strain TOR1 (second series), stronger effect = lower value",0.12 (active)
same,normalized growth,"locus YJR066W, strain TOR1, stronger effect = lower value",0.123 (active)
same,normalized growth,"locus YKL048C, strain ELM1, stronger effect = lower value",0.104 (active)
same,normalized growth,"locus YKL067W, strain YNK1, stronger effect = lower value",0.0909 (active)
same,normalized growth,"locus YKL101W, strain HSL1, stronger effect = lower value",0.099 (active)
same,normalized growth,"locus YKL193C, strain SDS22, stronger effect = lower value",0.0977 (active)
same,normalized growth,"locus YKL203C, strain TOR2, stronger effect = lower value",0.116 (active)
same,normalized growth,"locus YLR113W, strain HOG1, stronger effect = lower value",0.166 (active)
same,normalized growth,"locus YLR133W, strain CKI1, stronger effect = lower value",0.0889 (active)
same,normalized growth,"locus YLR403W, strain SFP1, stronger effect = lower value",0.0154 (active)
same,normalized growth,"locus YML070W, strain DAK1, stronger effect = lower value",0.0999 (active)
same,normalized growth,"locus YMR001C, strain CDC5, stronger effect = lower value",0.0878 (active)
same,normalized growth,"locus YMR205C, strain PFK2 (second series), stronger effect = lower value",0.0998 (active)
same,normalized growth,"locus YMR277W, strain FCP1, stronger effect = lower value",0.104 (active)
same,normalized growth,"locus YNL006W, strain LST8, stronger effect = lower value",0.0921 (active)
same,normalized growth,"locus YNL020C, strain ARK1, stronger effect = lower value",0.0878 (active)
same,normalized growth,"locus YNL161W, strain CBK1, stronger effect = lower value",0.0843 (active)
same,normalized growth,"locus YNL183C, strain NPR1, stronger effect = lower value",0.13 (active)
same,normalized growth,"locus YNL207W, strain RIO2, stronger effect = lower value",0.508 (active)
same,normalized growth,"locus YNL222W, strain SSU72, stronger effect = lower value",0.095 (active)
same,normalized growth,"locus YNL307C, strain MCK1 (second series), stronger effect = lower value",0.0953 (active)
same,normalized growth,"locus YOL078W, strain AVO1, stronger effect = lower value",0.093 (active)
same,normalized growth,"locus YOL136C, strain PFK27, stronger effect = lower value",0.0923 (active)
same,normalized growth,"locus YOR061W, strain CKA2, stronger effect = lower value",0.1 (active)
same,normalized growth,"locus YOR119C, strain RIO1, stronger effect = lower value",0.118 (active)
same,normalized growth,"locus YOR231W, strain MKK1, stronger effect = lower value",0.13 (active)
same,normalized growth,"locus YOR329C, strain SCD5, stronger effect = lower value",0.0829 (active)
same,normalized growth,"locus YPL031C, strain PHO85, stronger effect = lower value",0.0976 (active)
same,normalized growth,"locus YPL153C, strain RAD53, stronger effect = lower value",0.101 (active)
same,normalized growth,"locus YPL204W, strain HRR25, stronger effect = lower value",0.0987 (active)
same,normalized growth,"locus YPL209C, strain IPL1, stronger effect = lower value",0.0859 (active)
same,normalized growth,"locus YPL256C, strain CLN2, stronger effect = lower value",0.134 (active)
same,normalized growth,"locus YPR025C, strain CCL1, stronger effect = lower value",0.0843 (active)
same,normalized growth,"locus YPR111W, strain DBF20, stronger effect = lower value",0.92
same,normalized growth,"strain NNK1, stronger effect = lower value",0.0956 (active)
same,normalized growth,"strain TSCII, stronger effect = lower value",0.0989 (active)
